Compound activity deposited in PubChem BioAssay by several laboratories.
Hits are enriched below; roughly 4.7% of the tested compounds scored in any of these assays.
HSF1 activator: increases HSF-1 driven luciferase reporter signal | actives 1.7% (n = 300,000) | NIH3T3-HGL HSF-1 luciferase reporter, MG132, 8 h; 100% = twice DMSO control signal | activation, % at 9 µM | AID 504408;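 active = mean replicate activation of at least 50% with a set share of replicates each reaching 50%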;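 note: 0% = median of the neutral control wells and 100% = twice that signal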
TWEAK Fn14 block: blocks TWEAK-Fn14 interaction in a reporter cell assay | actives 2% (n = 360,000) | inhibition, % at 10 µM | TWEAK-stimulated Fn14 reporter cells, luciferase luminescence, 8 h; in the data active = inhibition above about 50%
LMP1 NFkB inh: reduces LMP1-driven NF-kappaB luciferase signal | LMP1-induced NF-kappaB luciferase reporter cells, luminescence | actives 0.69% (n = 350,000) | AID 504558 | inhibition, % at 12.5 µM; in the data active = inhibition above about 41%;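 note: 0% = neutral control wells and 100% = reference inhibitor control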
TROY signal inh: inhibitors of TROY-dependent NF-kB signaling | Q293 LMP1-TROYcd NF-kB luciferase reporter, 4 h | inhibition, % at 10 µM | actives 0.98% (n = 360,000);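 active = compounds whose plate-normalised and pattern-corrected inhibition of the luciferase reporter signal at the single screening dose is 50% or more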
HSF1 inh: HSF1 inhibition; NIH3T3-HGL HSE-luciferase, MG132-induced, luminescence 8 h; hits give low values; actives 0.77% (n = 300,000); AID 2098; activity change, negative = inhibition, % at 7.5 µM (by protocol);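 active = more than half of replicate wells show activity change below -50%, luminescence cut by over half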;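 note: luciferase reports HSF-1 transcriptional activity via heat shock element; 0% = median of DMSO wells and -100% = zero luminescence signal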
HSP90 refold inh: HSP90 refolding inhibition in rabbit reticulocyte lysate; actives 0.91% (n = 290,000); AID 1789; luciferase refolding luminescence, 3 h; inhibition, % at 5.6 µM;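 active = inhibition above the screen-wide mean plus 3 SD, computed separately per campaign, cut at about 16% in these data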;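 note: 0% = DMSO wells and 100% = 60 µM geldanamycin wells; inhibitors lower the luminescence because luciferase stays unfolded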
Starred values were filed as active, the others as inactive; ! = a repeat was not active.

`COc1ccc(OCc2n(CC(=O)OC3CC(C)CCC3C(C)C)c3ccccc3[n+]2C)cc1` (stereo not given) gave HSF1 activator 5.7, TWEAK Fn14 block 41.8, LMP1 NFkB inh 2.0, TROY signal inh 47.1, HSF1 inh 0.4 and HSP90 refold inh 4.7.
Screening C=C1C(=O)C=C[C@]2(C)C[C@@H]3OC(=O)[C@](C)(O)[C@H]3C[C@@H]12 returned HSF1 activator 36.6, TWEAK Fn14 block 55.2*, LMP1 NFkB inh -105.0, TROY signal inh -4.2 and HSF1 inh 18.9.
Screening CN(CCc1ccccc1)C(=O)c1cc(COc2cccc(C(F)(F)F)c2)on1 returned HSF1 activator 185.7*, TWEAK Fn14 block -18.1, LMP1 NFkB inh -9.3, TROY signal inh -6.0, HSF1 inh 106.8 and HSP90 refold inh 0.2.
O=c1cc(CN2CCN(c3ccccc3)CC2)nc2scc(-c3ccccc3)n12 was read as HSF1 activator -15.9, TWEAK Fn14 block 41.9, LMP1 NFkB inh -3.5, TROY signal inh 58.1*, HSF1 inh -3.9 and HSP90 refold inh -0.2.
For CCN(CC)S(=O)(=O)c1ccc(/C=C/C(=O)Nc2ccc(F)c(F)c2F)cc1 the results were HSF1 activator 15.2, TWEAK Fn14 block 39.1, LMP1 NFkB inh 23.5, TROY signal inh 6.7, HSF1 inh -3.7 and HSP90 refold inh -1.4.
CCn1c(N)cc(=O)[nH]c1=S was read as TWEAK Fn14 block -9.6, LMP1 NFkB inh -9.2 and TROY signal inh 6.0.
O=c1cc(Cl)nc2ccccn12 was read as TWEAK Fn14 block -15.9, LMP1 NFkB inh 71.1* and TROY signal inh -1.5.
For CCc1ccc(/C=C/C(=O)c2c(C)cc(C)[nH]c2=O)cc1 the results were HSF1 activator 40.0, TWEAK Fn14 block 79.5*, LMP1 NFkB inh 31.0, TROY signal inh 44.2, HSF1 inh 20.3 and HSP90 refold inh 3.5.
COc1ccccc1/C=C(\C)C(=O)c1c(C)cc(C)[nH]c1=O was read as HSF1 activator 56.5*, TWEAK Fn14 block -25.8, LMP1 NFkB inh 8.9, TROY signal inh 7.8, HSF1 inh 20.1 and HSP90 refold inh -0.2.
Screening CC(C)Oc1cccc(OCCN2C(=O)c3ccccc3C2=O)c1 returned HSF1 activator 11.7, TWEAK Fn14 block -29.4, LMP1 NFkB inh 1.0, TROY signal inh -37.2, HSF1 inh 8.3 and HSP90 refold inh -2.2.
Screening Cc1ccc(-c2nnc(SCC(=O)Nc3nccs3)n2N)cc1 returned HSF1 activator -64.3, TWEAK Fn14 block -6.7, LMP1 NFkB inh -18.2, TROY signal inh -50.9, HSF1 inh -60.7* and HSP90 refold inh -2.1.
`Cc1ccc(S(=O)(=O)N2CCN(S(=O)(=O)c3ccccc3)C2)cc1` gave HSF1 activator -9.7, TWEAK Fn14 block 19.2, LMP1 NFkB inh -0.3, TROY signal inh 8.1, HSF1 inh -7.6 and HSP90 refold inh -0.4.
Cc1ccccc1/C(=N\S(=O)(=O)c1ccc(Br)cc1)Nc1ccccc1 was read as TWEAK Fn14 block 8.0, LMP1 NFkB inh 1.5 and TROY signal inh 3.8.
For CCN(CC)S(=O)(=O)c1ccc(Cl)c(NC(=S)NC(=O)C2CCCC2)c1 the results were TWEAK Fn14 block 56.3*, LMP1 NFkB inh 6.9 and TROY signal inh 54.5*.
N=C1C(c2nc(-c3ccc(F)cc3)cs2)=C(O)CN1Cc1ccc(Cl)cc1 was read as HSF1 activator -6.9, TWEAK Fn14 block 105.9*, LMP1 NFkB inh -17.7, TROY signal inh 2.5, HSF1 inh -9.6 and HSP90 refold inh 3.0.
For Cc1oc(-c2cc(F)ccc2F)nc1CN1CCN(c2ncnc3ccccc23)CC1 the results were TWEAK Fn14 block 52.2*, LMP1 NFkB inh 18.5, TROY signal inh 28.5 and HSP90 refold inh -0.5.
Screening COC(=O)[C@H]1C[C@@]2(O)CN(S(=O)(=O)c3ccc(C)cc3)C[C@@]2(OC(=O)Nc2cccs2)C[C@H]1C(=O)OC returned TWEAK Fn14 block 23.1, LMP1 NFkB inh -6.7 and TROY signal inh 6.4.
For COc1cc(-c2nnc(COC(=O)c3ccc([N+](=O)[O-])o3)o2)cc(OC)c1OC the results were TWEAK Fn14 block -1.0, LMP1 NFkB inh 1.6 and TROY signal inh -5.4.
`C/C(=C\c1ccc(Br)cc1)C(=O)c1c(C)cc(C)[nH]c1=O` gave HSF1 activator 3.8, TWEAK Fn14 block 52.0*, LMP1 NFkB inh 18.6, TROY signal inh 45.1, HSF1 inh -3.4 and HSP90 refold inh -1.0.
For C[C@]1(CC/C(=C/CO)CO)[C@H](C=O)CC[C@@]23COC(=O)C2=CCC[C@@H]31 the results were TWEAK Fn14 block -25.0 and TROY signal inh -14.7.
Screening O=C(NCC1CCCO1)c1ccccc1NS(=O)(=O)c1ccc(Br)s1 (stereo not given) returned TWEAK Fn14 block -0.2, LMP1 NFkB inh 5.8 and TROY signal inh 11.2.
Screening N#C/C(=C/c1ccc(Br)o1)C(N)=S returned HSF1 activator 7.7, HSF1 inh -2.1 and HSP90 refold inh 0.2.
For c1ccc(COc2ccc(OCCCN3CCCC3)cc2)cc1 the results were HSF1 activator -43.3, TWEAK Fn14 block 50.8*, LMP1 NFkB inh 1.1, TROY signal inh 34.7, HSF1 inh -39.5 and HSP90 refold inh 6.1.
Cc1ccc(C)c(-c2nnc(NC(=O)CCS(=O)(=O)c3ccccc3)o2)c1 was read as HSF1 activator 40.7, TWEAK Fn14 block 3.0, LMP1 NFkB inh 4.8, TROY signal inh -0.2 and HSF1 inh 18.7.
For CCCCOCCCNC(=O)C[C@@H]1C[C@@]2(C(=O)OC)CCCCC=C2N(Cc2ccco2)C1=O the results were TWEAK Fn14 block 3.8 and TROY signal inh -6.5.
For Fc1ccc(-c2nc(-c3cccs3)no2)cc1 the results were HSF1 activator 38.4, TWEAK Fn14 block -14.0, LMP1 NFkB inh -36.2, TROY signal inh -63.1, HSF1 inh 24.0 and HSP90 refold inh 0.3.
For CCCNC(=O)C1(C)CCCN(C(=O)COc2ccc(Cl)cc2Cl)C1 (stereo not given) the results were TWEAK Fn14 block -9.4 and TROY signal inh -7.5.
Screening Nn1c(SCC(=O)N2CCOCC2)nnc1C1CC1 returned HSF1 activator 83.1*, TWEAK Fn14 block 31.6, LMP1 NFkB inh -0.7, TROY signal inh 1.2, HSF1 inh 25.8 and HSP90 refold inh -1.4.
`CC1Oc2ccccc2C=C1/C=N/NC(=O)[C@@H](C)NC(=O)OC(C)(C)C` (stereo not given in full) gave TWEAK Fn14 block 25.8, LMP1 NFkB inh -32.8, TROY signal inh 66.1* and HSP90 refold inh -0.2.
